Source: PMC4336329 (PLoS ONE, 2015)
Hit rate of the full screen: of about 310,000 compounds, about 14,000 (4.5%) showed an effect of 50% or more. Effects have a minus sign here. For the sample, strong results were picked, then their nearest neighbours and some compounds at random.

target: human ether-à-go-go-related gene (hERG) potassium channel (human, UniProt Q12809); assay: primary screen, population patch clamp on CHO cells stably expressing hERG; higher = less effect of the substance
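Also: peak tail current of the secondary pulse compared with the same well before compound.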

Chain of human ether-à-go-go-related gene (hERG) potassium channel (Q12809 whole entry, looked up): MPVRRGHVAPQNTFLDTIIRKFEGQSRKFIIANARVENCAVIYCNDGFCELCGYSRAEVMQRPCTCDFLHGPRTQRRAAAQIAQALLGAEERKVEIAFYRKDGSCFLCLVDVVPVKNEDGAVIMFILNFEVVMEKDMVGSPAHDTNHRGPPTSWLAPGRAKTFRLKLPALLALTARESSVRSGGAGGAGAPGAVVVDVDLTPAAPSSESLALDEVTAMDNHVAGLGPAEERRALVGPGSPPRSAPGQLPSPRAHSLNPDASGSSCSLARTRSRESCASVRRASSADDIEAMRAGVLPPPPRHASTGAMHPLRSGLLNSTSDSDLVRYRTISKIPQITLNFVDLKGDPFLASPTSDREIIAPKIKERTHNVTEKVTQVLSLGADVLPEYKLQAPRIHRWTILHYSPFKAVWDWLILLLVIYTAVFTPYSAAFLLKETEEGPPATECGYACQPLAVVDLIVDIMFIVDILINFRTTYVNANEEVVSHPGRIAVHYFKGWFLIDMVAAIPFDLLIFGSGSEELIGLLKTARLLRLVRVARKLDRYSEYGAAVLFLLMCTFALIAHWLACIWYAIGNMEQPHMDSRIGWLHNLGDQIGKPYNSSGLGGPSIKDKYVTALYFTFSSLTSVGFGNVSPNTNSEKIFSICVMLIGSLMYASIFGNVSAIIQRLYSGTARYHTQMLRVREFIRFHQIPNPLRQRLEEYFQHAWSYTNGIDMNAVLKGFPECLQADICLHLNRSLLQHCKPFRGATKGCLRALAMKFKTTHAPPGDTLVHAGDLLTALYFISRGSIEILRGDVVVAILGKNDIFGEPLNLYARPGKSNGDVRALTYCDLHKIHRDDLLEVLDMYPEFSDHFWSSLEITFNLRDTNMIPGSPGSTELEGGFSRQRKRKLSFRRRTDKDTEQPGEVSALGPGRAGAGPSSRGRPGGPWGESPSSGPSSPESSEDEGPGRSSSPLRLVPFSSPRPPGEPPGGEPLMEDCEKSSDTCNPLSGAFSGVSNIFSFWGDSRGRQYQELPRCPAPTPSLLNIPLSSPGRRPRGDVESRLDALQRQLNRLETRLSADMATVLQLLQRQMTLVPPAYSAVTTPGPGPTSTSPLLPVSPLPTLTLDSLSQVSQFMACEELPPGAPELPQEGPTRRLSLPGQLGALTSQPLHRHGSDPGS

SMILES	hERG current change (%, negative = inhibition) at 10uM
COc1ccc(C(=O)Nc2ccnn2C2CCN(Cc3cnn(C)c3)CC2)cc1	6.81%
CCOc1ccc(C(=O)Nc2cc(S(=O)(=O)Nc3ccccc3Cl)ccc2N2CCOCC2)cc1	6.95%
O=C(CSc1nnc(-c2cccnc2)n1Cc1ccco1)NCc1ccc2c(c1)OCO2	-33.2%
COc1ccc(-c2cc(C(=O)O)nc3ccc4ccccc4c23)cc1OC	12.6%
Cc1cc(N2CCCC(C(=O)Nc3cccc(Cl)c3)C2)n2ncnc2n1 (stereo not shown)	-38%
O=C(Nc1nccs1)c1cccc(S(=O)(=O)N2CCCC2)c1	-6.01%
CCCCN(CC)C(=O)c1cc2cc3ccc(OC)cc3nc2o1	-38.8%
CCCCc1cc(=O)oc2c(C)c(OCC(=O)N3CCC(C(N)=O)CC3)ccc12	-16.7%
Cc1onc(-c2c(F)cccc2Cl)c1C(=O)N1CCc2ccccc2C1	-15.7%
O=C(CN1CCN(Cc2ccc(Cl)cc2)C1=O)NCCCN1CCOCC1	-2.85%
CCOC(=O)c1ccc2c(c1)nc(COc1ccc3ccccc3c1)n2CC	3.73%
O=C(CCOc1ccccc1)Nc1ccnn1C1CCN(CCc2ccccc2)CC1	-65.1%
CCc1nc(N2CCC(C)CC2)c2oc3ccccc3c2n1.Cl	5.55%
N=C1C(c2ccc(Br)cc2)=C(O)C2CCc3ccccc3N12 (stereo not shown)	-30.5%
O=C(Nc1ccc(Cl)cc1)N1CC2CC(C1)c1cccc(=O)n1C2 (stereo not shown)	4.31%
O=C(CCSc1ccc(Cl)cc1)NCc1ccncc1	-32.7%
CCOc1cc(C(=O)Nn2cnnc2)cc(OCC)c1OCC	13.8%
O=C(COC(=O)CN1C(=O)C2CC=CCC2C1=O)Nc1cc(C(F)(F)F)ccc1N1CCOCC1 (stereo not shown)	-26.8%
O=C1NC2(CCc3ccccc32)C(=O)N1CCOc1ccc(Cl)cc1 (stereo not shown)	-29.8%
COc1ccc(N2CCN(c3ccc(C(N)=O)cc3[N+](=O)[O-])CC2)cc1	2.51%
C=CCOc1ccccc1CN1CCC(n2nccc2NC(=O)c2ccccc2)CC1	-64.4%
CC(NC(=O)c1ccc(Cl)cc1)c1nnc(SCC(=O)NC2=NCCS2)n1C (stereo not shown)	22.3%

SMILES	hERG current change (%, negative = inhibition) at 10uM
COc1ccc(CNC(=O)CSc2n[nH]c(N)n2)cc1OC	-77.5%
Cc1sc2nc(CN3CCOCC3)nc(NS(=O)(=O)c3ccccc3)c2c1C	9.1%
CCOC(=O)N1CCN(Cc2nc(Cc3cccc(C(F)(F)F)c3)no2)CC1	-15%
O=S(=O)(Nc1ncccn1)c1ccc(NS(=O)(=O)c2cc(Cl)ccc2Cl)cc1	31.6%
CC(C)n1c(C(F)(F)F)nc2cc(C(=O)N3CCOCC3)ccc21	16.3%
Cc1cc(-c2ccc(C)c(S(=O)(=O)NCC3CCN(Cc4ccc(F)cc4)CC3)c2)on1	-66.2%
COc1ccc(CNc2nc3ccccc3n2CCN2CCCCC2)cc1	-59.7%
c1cncc(-c2noc(C34CC5CC(CC(C5)C3)C4)n2)c1	-0.918%
CCCCN(CC)C(=O)Cc1c(C(=O)O)[nH]c2ccc(Cl)cc12	12.4%
CCCCn1nc(C(=O)NCC(=O)Nc2c(C)cccc2C)c2ccccc2c1=O	-68.9%
O=C(Cc1csc(NC(=O)Nc2ccc(Cl)cc2)n1)NCc1cccnc1	-50.8%
Cc1ccc(OCCN2CCN(C(=O)CCC(=O)Nc3nnc(CC(C)C)s3)CC2)cc1	-43.5%
CCN1CCCC1CNC(=O)c1ccc(N2CCOCC2)c(NS(=O)(=O)c2ccc(OC)cc2)c1 (stereo not shown)	-24.4%
Nc1c(Cl)c(Cl)nc(C(=O)OCC(=O)NCc2ccccc2)c1Cl	-18.2%
Cc1cc(NC(=O)COc2ccccc2C)ccc1NC(=O)c1cccs1	0.541%
Cc1ccn2c(=O)nc(SCC(=O)N3N=C(c4cccs4)CC3c3ccc(F)cc3)nc2c1 (stereo not shown)	-65%
CN1CCN(C(=O)C(C(=O)c2ccc(F)cc2)n2ccccc2=O)CC1 (stereo not shown)	-1.24%
CN(c1ccccc1)S(=O)(=O)c1cccc(NC(=O)c2ccc(=O)[nH]c2)c1	-11.7%
CCCn1c(C(O)c2ccc(C)cc2)nc2ccccc21 (stereo not shown)	15.8%
OCC1(CCOc2ccccc2)CCN(CC2=Cc3cc(Cl)ccc3OC2)CC1	-21.9%
CC(=O)N1CCN(c2ccc(NC(=O)c3ccco3)cc2Cl)CC1	0.303%
CCC1CCCCN1C(=O)c1ccc(OC2CCN(Cc3ccccn3)CC2)cc1 (stereo not shown)	5.27%

SMILES	hERG current change (%, negative = inhibition) at 10uM
CCN(CC(=O)Nc1ccc(NC(C)=O)cc1)C(=O)c1cccc2ccccc12	1.23%
CN1CCN(C(=O)c2cc([N+](=O)[O-])cc([N+](=O)[O-])c2)CC1	16.7%
CCC1=NC(c2ccccc2OC)N(O)C1(C)C (stereo not shown)	15.9%
Cc1ccccc1CN(c1ccc(C(=O)N/N=C/c2ccc(OCC(N)=O)cc2)cc1)S(C)(=O)=O	5.85%
Cc1ccc(S(=O)(=O)N(CC(=O)NCc2ccncc2)C2CCCCC2)cc1	-63%
CCOC(=O)c1c(-c2ccccc2)oc2ccc(OC)cc12	1.46%
COCc1c(C(=O)N2CCN(S(=O)(=O)c3ccccc3Cl)CC2)oc2ccccc12	-13.9%
COc1ccc(C(=O)N(C)Cc2ccccc2)cc1Br	-8.29%
O=C1CC(NC(=O)c2ccc(Cl)cc2)C(=O)N1 (stereo not shown)	14.8%
O=C(Nc1ccccc1)/C(=C/c1ccc([N+](=O)[O-])cc1)NC(=O)c1ccccc1	8.2%
C/C(=N\NC(=O)c1ccco1)c1ccc(NC(=O)c2cccs2)cc1	5.09%
CC(C)(C)c1ccc(/C=N/Nc2nncn2N)cc1	-21.5%
O=C(c1ccc2nsnc2c1)N1CCN(c2ccc([N+](=O)[O-])cc2)CC1	-75.5%
NC(=O)C1CCN(CC(=O)Nc2ccccc2Sc2ccc(Cl)cc2)CC1	-53.7%
COC(C(=O)Nc1ccc(S(=O)(=O)Nc2ccc(C)c(C)c2)cc1)c1ccccc1 (stereo not shown)	15.3%
CCC1CCCCN1CCCNC(=O)c1ccc(N2CCOCC2)c(NS(=O)(=O)c2ccc(OC)cc2)c1 (stereo not shown)	-57.6%
O=C(CCc1ccccc1)NNC(=O)Cc1ccc(Cl)cc1	13.1%
O=C1CCN(Cc2ccccc2)CCN1[C@H](CO)Cc1ccccc1	14.5%
CC1=NN(C(=O)c2ccc(Cn3ccc([N+](=O)[O-])n3)cc2)C(O)(C(F)(F)F)C1 (stereo not shown)	-8.73%
CCN(CC)CCN(C(=O)c1ccc(S(=O)(=O)N(C)C2CCCCC2)cc1)c1nc2c(C)cccc2s1.Cl	-13.9%
O=[N+]([O-])c1ccc(-c2c(O)c3ccccc3c3nc4ccccc4nc23)cc1	18%
CCOc1ccc(S(N)(=O)=O)cc1-c1nc2c(C(C)(C)C)nn(C)c2c(=O)[nH]1	10.9%

SMILES	hERG current change (%, negative = inhibition) at 10uM
CCCn1c(-c2ccc[nH]c2=O)nc2ccccc21	15.6%
Cl.Fc1ccc(C(OCCN2CCCC2)c2ccc(Br)cc2)cc1 (stereo not shown)	-75.8%
COc1ccc(-n2c(C)cc(/C=C/c3nc(O)c([N+](=O)[O-])c(=O)[nH]3)c2C)cc1	3.06%
CCC(C)[C@H](NC(=O)N1CCC(Cc2ccccc2)CC1)C(=O)O (stereo partly shown)	15.2%
CCN(CC)S(=O)(=O)c1ccc(N2CCOCC2)c(NS(=O)(=O)c2ccc(C(C)C)cc2)c1	-6.87%
CCOC(=O)c1c(NC(=S)NCc2ccccc2)sc2c1CCN(C(=O)OCC)C2	32.8%
Cc1cccc(NC(=S)N(CCCN2CCOCC2)Cc2ccccn2)c1	-22.3%
Cl.O=C1CSC(c2cn(-c3ccccc3)nc2-c2ccc3c(c2)OCCO3)N1CCN1CCOCC1 (stereo not shown)	-21.2%
CC(C)(C)c1ccc(-c2cc(C(=O)NNC(=O)Nc3ccccc3)c3ccccc3n2)cc1	13.6%
CS(=O)(=O)c1nc(S(=O)(=O)c2ccc(Cl)cc2)c(N2CCC(O)CC2)s1	-13.9%
Cc1cc(C(=O)CSc2nc(N)cc(N)n2)c(C)n1CCc1ccc(F)cc1	-13.9%
NCCSc1c(-c2ccc(Cl)cc2)[nH]c2ccccc12	-84.3%
O=C(Oc1ccccc1C(=S)N1CCOCC1)c1ccccc1	7.59%
COCCN1C(=O)CS/C1=C(/C#N)C(=O)NCc1ccco1	-7.92%
Cc1ccc(OCCn2c(C)nc3ccccc32)cc1	3.94%
CC(=O)OCc1nc2ccccc2s1	12%
CCCN1C2CCCC1CC(NC(=O)c1ccccc1OC)C2 (stereo not shown)	-3.42%
COc1ccc(CN2CCOCC2)cc1	10.7%
CCOc1ccc(N(CC(=O)NCc2ccc(F)cc2)C(=O)c2ccco2)cc1	-54.6%
CCCCNC(=O)Cn1nc(-c2ccc(C)cc2)ccc1=O	-1.13%
COc1ccccc1NS(=O)(=O)c1cc(C(=O)NCC2CCCO2)ccc1C (stereo not shown)	-36.8%
Cc1oc2c(C)c3oc(=O)c(CCC(=O)NCCCN4CCCC4=O)c(C)c3cc2c1C	-14.8%
